AmpC inh no detg – qHTS Inhibitors of AmpC Beta-Lactamase (assay without detergent); AmpC nitrocefin hydrolysis, absorbance 480 nm, 0.0001% Triton; actives 0.52% (n = 330,000); P00811; Potency, µM (top dose mostly 57.1 µM), usual class: inhibitors; also: nearly all actives have a fitted effect of over 20% in size
Target sequence (P00811 whole entry, looked up): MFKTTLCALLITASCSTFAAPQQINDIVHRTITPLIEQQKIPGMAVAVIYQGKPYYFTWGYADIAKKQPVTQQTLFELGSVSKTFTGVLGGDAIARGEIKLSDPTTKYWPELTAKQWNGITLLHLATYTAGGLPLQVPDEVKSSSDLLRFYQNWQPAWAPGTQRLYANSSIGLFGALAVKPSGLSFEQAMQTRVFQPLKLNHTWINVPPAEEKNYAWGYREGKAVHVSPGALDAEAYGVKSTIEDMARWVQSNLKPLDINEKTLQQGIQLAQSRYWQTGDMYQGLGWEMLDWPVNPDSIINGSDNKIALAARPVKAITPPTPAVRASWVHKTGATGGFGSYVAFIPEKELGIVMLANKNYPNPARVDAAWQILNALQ
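20 mM phosphate pH 7.0 + 0.01% (detergent screen) or 0.0001% Triton X-100; 5.3 nM AmpC reagent; cpd preinc 15 min RT; nitrocefin (800 uM stock) to start; A480 q20 s × 4 min; Activity was normalised to no-enzyme and no-compound control wells.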
Shiga inhibitor – A qHTS for Small Molecule Inhibitors of Shiga Toxin. inhibition, % at 38.7 µM. Vero cells, Shiga toxin protein synthesis inhibition reporter. actives 9.2% (n = 290,000). AID 2315, 2010; in the data active = inhibition mostly above about 28%, no sharp cut-off; inactive = mostly below about 43%
CHX counter – Cycloheximide Counterscreen for Small Molecule Inhibitors of Shiga Toxin; cell reporter, cycloheximide protein synthesis inhibition counterscreen; max response, %; actives 12% (n = 300,000); AID 2314, 2010; in the data active = max response mostly above about 13%, no sharp cut-off; inactive = mostly below about 14%; also: read at 38.3 µM for the half of the compounds with a filed dose
AmpC detergent – qHTS Inhibitors of AmpC Beta-Lactamase (assay with detergent); Potency, µM (top dose mostly 114 µM), actives largely listed as inhibitors; P00811; AmpC hydrolysis of nitrocefin, absorbance 480 nm, 0.01% Triton; actives 0.041% (n = 370,000); also: nearly all actives have a fitted effect of over 25% in size
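20 mM phosphate pH 7.0 + 0.01% (detergent screen) or 0.0001% Triton X-100; 5.3 nM AmpC reagent; cpd preinc 15 min RT; nitrocefin (800 uM stock) to start; A480 q20 s × 4 min; Activity was normalised to no-enzyme and no-compound control wells.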
NS1 function inh – qHTS Assay for Inhibitors of Influenza NS1 Protein Function | Potency, µM (top dose mostly 46.1 µM) | actives 0.4% (n = 270,000) | AID 2326, 2010; calls by dose curve; also: actives are rising curves; nearly all actives have a fitted effect of over 50% in size
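Recovery from NS1-induced slow growth read by OD600 in budding yeast switched to galactose assay medium (pH 6.0, -URA) at 1:100 dilution. Compound 23 nl per well; the matching strain lacking NS1 serves as control.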
Of the large screens only hits and unclear results are named; the others gave an inactive call. The full list was thinned out, with hits kept by preference. Unless noted, calls follow the shape of the dose curve; as a rule, active = well fitted curve in the direction sought with a large enough effect; inconclusive = small, poorly fitted or top-dose-only effect, or another doubt; inactive = no such curve, though single readings can be large; an effect the other way counts as inactive or inconclusive.

CN(C)c1ccc(/C=N/NC(=O)c2ccccc2O)o1	Shiga inhibitor 131.4, CHX counter 20.5 (no result: NS1 function inh)
COc1ccc(-n2c(SCC(=O)NCC3CCCO3)nc3c(c2=O)SC(C)C3)cc1 (configuration not stated)	none
COc1ccc(C(=O)NNC(=O)Nc2ccc(C)cc2)cc1	none
CCSc1nnc(NC(=O)c2cc(C)on2)s1	none
COc1ccc(CCNC(=O)c2ccccc2)cc1	Shiga inhibitor 117.3, CHX counter 28.2
COc1ccc(O)c(C(=O)c2cc(C#N)c(=O)n(-c3c(C)n(C)n(-c4ccccc4)c3=O)c2)c1	CHX counter 22
COc1ccc2c(c1OC)C(=O)N1c3ccccc3SC21 (configuration not stated)	Shiga inhibitor 54, CHX counter 35, AmpC detergent inconclusive
O=C(N/N=C/c1ccc(Br)cc1)c1ccc(Br)o1	Shiga inhibitor 65.5, CHX counter 50.6, AmpC detergent inconclusive
COc1cccc(OCc2cc(C(=O)N3CCN(C4CCCC4)CC3)no2)c1	none
Cc1cc(C)c(C#N)c(SCc2ccccc2)n1	none
CC(C(=O)O)N(c1ccccc1Cl)S(C)(=O)=O (configuration not stated)	none (no result: Shiga inhibitor, CHX counter, NS1 function inh)
CCN(C(=O)CSc1nc2ccccc2n1CC(=O)Nc1ccccc1C)c1ccccc1	none (no result: AmpC inh no detg, Shiga inhibitor, CHX counter, NS1 function inh)
COc1ccc(OC)c(CNC(=O)Cn2ncc3c([nH]c4ccc(C)cc43)c2=O)c1	none (no result: AmpC inh no detg, Shiga inhibitor, CHX counter, NS1 function inh)
CCOc1cc(C2c3c(oc4ccccc4c3=O)C(=O)N2Cc2ccc3c(c2)OCO3)ccc1O (configuration not stated)	none (no result: AmpC inh no detg, Shiga inhibitor, CHX counter, NS1 function inh)
CC(=O)Nc1ccc(NC(=O)c2cccc(Oc3ccccc3)c2)cc1	none
CN(CC(=O)Nc1cccc(F)c1)C(=O)c1ccc(S(=O)(=O)N2CCCC2)cc1	none (no result: Shiga inhibitor, CHX counter, NS1 function inh)
Cn1nc(-c2ccccc2)cc1NC(=O)c1ccccc1	CHX counter 11.6
CC1=C(C(=O)OC2CCCCC2)C(c2ccc(C)o2)C2=C(CC(C)(C)CC2=O)N1 (configuration not stated)	none
CCOc1cccc(C(=O)Nc2cccc(NC(=O)c3ccco3)c2)c1	CHX counter 25 (no result: NS1 function inh)
O=C(Nc1ccc(N2CCCCC2)cc1)c1cccnc1	Shiga inhibitor 129, CHX counter 22
CC1CC(C)CN(CCC(=O)Nc2ccc(Br)cc2)C1 (configuration not stated)	none (no result: Shiga inhibitor)
CCOc1cc(Cl)c(S(=O)(=O)n2ccnc2)cc1Cl	none (no result: AmpC inh no detg, Shiga inhibitor, CHX counter, NS1 function inh)
Cc1cccc(N(C(=O)Nc2ccc(Cl)cc2)C2=NCC(C)S2)n1 (configuration not stated)	CHX counter 20
O=C(Nc1ccncc1)C1CC1c1ccccc1 (configuration not stated)	none
Oc1c(Cl)cc(Cl)cc1C=Nc1cc(C(F)(F)F)ccc1N1CCc2ccccc2C1	Shiga inhibitor 81.3, CHX counter 51.7
Cc1nc2ccc(NC(=O)NCCCO)cc2s1	Shiga inhibitor 48.5, CHX counter 15.6, AmpC detergent inconclusive
CN(C)S(=O)(=O)c1cccc(NC(=S)N/N=C/C2CC=CCC2)c1 (configuration not stated)	none
NC1=NC[C@H](Cc2ccc(O)cc2)N1CCc1cc(C(F)(F)F)cc(C(F)(F)F)c1	CHX counter 19
COc1ccccc1N1CCN(C(CNC(=O)C(=O)NCc2ccc(F)cc2)c2cccnc2)CC1 (configuration not stated)	none (no result: AmpC inh no detg, Shiga inhibitor, CHX counter, NS1 function inh)
O=C(Cc1ccccc1)c1nc2ccccc2s1	Shiga inhibitor 131, CHX counter 74
CCN(CC)S(=O)(=O)c1ccc(NC(=O)COC(=O)c2ccc(-n3nc(C)cc3C)cc2)cc1	none
O=C(N/N=C/c1ccc(Br)cc1)c1ccc(F)cc1	Shiga inhibitor 47.2, CHX counter 34.6, AmpC detergent inconclusive
N#CCc1ccc(NC(=O)/C=C/c2ccc([N+](=O)[O-])o2)cc1	Shiga inhibitor 56, CHX counter 37 (no result: NS1 function inh)
O=C(NCCc1cccs1)c1ccc(Cl)cc1	Shiga inhibitor 35, CHX counter 20
O=C(Cc1ccccc1)Nc1nc2ccccc2[nH]1	Shiga inhibitor 79.5, CHX counter 25.9
CC[n+]1cccc(-c2nc3ccccc3s2)c1	CHX counter 39 (no result: NS1 function inh)
Cc1ccc2nc3c(cc2c1)CC1(C(=O)N(C)C(=O)N(C)C1=O)C1COCCN31 (configuration not stated)	AmpC detergent inconclusive
CC1CCCCN1S(=O)(=O)c1ccc(S(=O)(=O)N2CCCC2)cc1 (configuration not stated)	none
CC(NCCC1(Cc2ccccc2Cl)CCOC(C)(C)C1)c1cccs1 (configuration not stated)	none
O=C(O)c1cccc(-n2cc(-c3cccc(C(F)(F)F)c3)cn2)c1	Shiga inhibitor 118, CHX counter 54
O=C(NC(=S)NC1C2CC3CC(C2)CC1C3)c1ccccc1 (configuration not stated)	Shiga inhibitor 49, CHX counter 18
O=C(O)c1ccc(NNC(=S)Nc2cc(C(F)(F)F)ccc2Cl)cc1	Shiga inhibitor 59, CHX counter 36
Cc1ccc(CNCCC2=CCCCC2)cc1	none
O=C1C(Nc2ccccc2)=C(N2CCCCC2)C(=O)c2ccccc21	Shiga inhibitor 72, CHX counter 31
CCCC(=O)N1CCN(c2ccc(NC(=O)c3ccc(Br)o3)cc2)CC1	none
COc1cccc(Nc2nnc(SCC3CCCCO3)s2)c1 (configuration not stated)	Shiga inhibitor 53, CHX counter 53 (no result: NS1 function inh)
O=C1C(Cl)=C(NCCCN2CCOCC2)C(=O)N1CCc1ccccc1	CHX counter 24
Cc1ccc(-c2cnn(-c3cccc(C(F)(F)F)c3)c2N)cc1	Shiga inhibitor 89, CHX counter 41
CC(C)N(C(=O)[C@H]1C[C@H](CC(=O)NCCc2ccccn2)C(=O)N2CCc3c([nH]c4cc(CCC(=O)N(C)C)ccc34)[C@]12C)C(C)C	none (no result: Shiga inhibitor, CHX counter, AmpC detergent, NS1 function inh)
O=C(c1ccc(F)cc1)c1cnc(Nc2ccccc2)s1	Shiga inhibitor 75, CHX counter 23
CC(C)(C)NC(=O)c1cccc(NC(=O)c2ccco2)c1	AmpC detergent inconclusive
Cc1noc(NS(=O)(=O)c2ccc(N/C=C/C(=O)c3ccc(F)cc3)cc2)c1C	Shiga inhibitor 69, CHX counter 33 (no result: NS1 function inh)
COc1ccc(CCNC(=O)COC(=O)c2cc3ccccc3oc2=O)cc1OC	none (no result: Shiga inhibitor, CHX counter, AmpC detergent, NS1 function inh)
Cc1ccc(C(=O)Nc2nc(C)c(C(=O)Nc3ccc4c(c3)CCC4)s2)cc1	Shiga inhibitor 47.8, CHX counter 45.4
O=C(CS(=O)(=O)c1ccccc1)N1CCCCCC1	Shiga inhibitor 53, CHX counter 17
O=C(NC(=S)NCCO)c1sc2ccccc2c1Cl	Shiga inhibitor 111, CHX counter 51
CS(=O)(=O)N1CCN(c2nc(-c3ccc(F)cc3)cs2)CC1	none
COC(=O)N/N=C(\C)c1ccc(C)c([N+](=O)[O-])c1	Shiga inhibitor 17, CHX counter 19, AmpC detergent inconclusive
COC(=O)c1nc2n(n1)C(c1cccc(Cl)c1)C(C(=O)Nc1ccccc1OC)=C(C)N2 (configuration not stated)	none (no result: AmpC inh no detg, Shiga inhibitor, CHX counter, NS1 function inh)
CCC(=O)N1CCc2cc(Br)cc(S(=O)(=O)NCCc3ccc(C)cc3)c21	none (no result: AmpC inh no detg, Shiga inhibitor, CHX counter, NS1 function inh)
O=C(CCl)N=c1sccn1Cc1ccccc1Cl	none
Cc1cc(=O)oc2cc(NC(=S)NCc3ccccn3)ccc12	Shiga inhibitor 33.7
Cc1ccc(NC(=S)NNC(=O)c2c(Cl)c(C)nn2C)cc1	none
COc1ccc(C2/C=C\CN(Cc3ccccc3)C(C)C(=O)N2Cc2ccc(F)cc2)cc1 (configuration not stated)	Shiga inhibitor 61.9, CHX counter 36.2 (no result: AmpC inh no detg, AmpC detergent, NS1 function inh)
